In PubChem BioAssay (Tox21) one finds Potency and activation data, which are given here for five compounds.

Values joined by “and” are separate entries in the source; they are usually repeats but may differ in a detail not shown here. Equal values may be shown once. Results filed as inconclusive are left out. A structure can be active in one record and inactive in another. Active and inactive are the calls of the source. Unless noted, the call rests on the fitted dose curve; in most records, active means well fitted curve in the direction sought with a large enough effect in the repeat runs; inconclusive means weak or mixed curves; inactive means no such curve, though single readings can be large; an effect the other way counts as inactive or inconclusive.

Assay [1] can be described thus: qHTS assay to identify small molecule antagonists of the glucocorticoid receptor (GR) signaling pathway - cell viability counter screen (AID 720693). Further: nearly all actives have a fitted effect of over 55% in size. Further: potency means the concentration at half of the fitted maximal effect.
Assay [2] in a line: qHTS assay for identifying genotoxic compounds that show differential cytotoxicity against isogenic chicken DT40 cell lines with known DNA damage response pathways - wild type cell line (AID 743012). Further: nearly all actives have a fitted effect of over 60% in size. Further: potency means the concentration at half of the fitted maximal effect. The essentials: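 Cytotoxicity in repair-proficient parental chicken DT40 cells serves as the comparator for Rad54/Ku70- and Rev3-deficient lines. Cells were exposed to compounds for 40 h at 37 C/5% CO2, and ATP-based luminescence (CellTiter-Glo) measured viability.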
For orientation: Quantitative high-throughput screening tests each substance at several concentrations.

The nature of assay [3]: qHTS assay for identifying genotoxic compounds that show differential cytotoxicity against isogenic chicken DT40 cell lines with known DNA damage response pathways - Rev3 mutant cell line (AID 743014). Further: nearly all actives have a fitted effect of over 55% in size. Further: potency means the concentration at half of the fitted maximal effect.
A short description of assay [4]: qHTS assay for identifying genotoxic compounds that show differential cytotoxicity against isogenic chicken DT40 cell lines with known DNA damage response pathways - Rad54/Ku70 mutant cell line (AID 743015). Further: nearly all actives have a fitted effect of over 60% in size. Further: potency means the concentration at half of the fitted maximal effect.
A short description of assay [5]: qHTS assay to identify small molecule antagonists of the androgen receptor (AR) signaling pathway - cell viability counter screen (AID 743033; further: nearly all actives have a fitted effect of over 45% in size; further: potency means the concentration at half of the fitted maximal effect).
Assay [6] has as its target Androgen receptor (Homo sapiens) (UniProt P10275). Briefly: qHTS assay to identify small molecule antagonists of the androgen receptor (AR) signaling pathway (AID 743035; active means well fitted inhibition curve with a large enough effect in the signal ratio in the repeat runs, not every such curve was filed as active; the % refers to the signal ratio; further: potency means the concentration at half of the fitted maximal effect). The essentials: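 Steps: seed AR-UAS-bla GripTite HEK293 cells, incubate 4 h at 37C; pin in test compound, then add agonist R1881; incubate 16 h at 37C; add LiveBLAzer B/G FRET substrate, 2 h at room temperature; read fluorescence.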

Assay [7] has the same target. Description: qHTS assay to identify small molecule agonists of the androgen receptor (AR) signaling pathway using the MDA cell line (AID 743040; further: nearly all actives have a fitted effect of over 20% in size; further: potency means the concentration at half of the fitted maximal effect). The essentials: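 Luciferase read-out, ONE-Glo, 30 min RT. Cells: MDA-kb2 AR-luc, MMTV promoter with AR and GR response elements. Compound exposure 16 h, 37C, 0% CO2, after 5 h pre-incubation. qHTS agonist mode.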
A short description of assay [8]: qHTS assay to identify small molecule antagonists of the androgen receptor (AR) signaling pathway using the MDA cell line - cell viability counter screen (AID 743041; further: nearly all actives have a fitted effect of over 45% in size; further: potency means the concentration at half of the fitted maximal effect). Put shortly:
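Cytotoxicity counter screen: MDA-kb2 AR-luc cells, compound + R1881, 16 h, 37C, 0% CO2; CellTiter-Fluor added at 15.5 h, fluorescence read after 30 min.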

The target in assay [9] is Androgen receptor (Homo sapiens) (UniProt P10275). Briefly: qHTS assay to identify small molecule antagonists of the androgen receptor (AR) signaling pathway using the MDA cell line (AID 743042; further: nearly all actives have a fitted effect of over 55% in size; further: potency means the concentration at half of the fitted maximal effect). The essentials: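 MDA-kb2 breast carcinoma cells carrying MMTV-luciferase (AR/GR responsive) were co-treated with compounds and the agonist R1881 for 16 h at 37C. Inhibition read as ONE-Glo luminescence; CellTiter-Fluor fluorescence measured in parallel for cytotoxicity.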

The nature of assay [10]: qHTS assay to identify small molecule antagonists of the thyroid receptor (TR) signaling pathway - cell viability counter screen (AID 743064). Further: nearly all actives have a fitted effect of over 50% in size. Further: potency means the concentration at half of the fitted maximal effect. The essentials:
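In rat pituitary GH3.TRE-Luc reporter cells co-exposed to compound and 1 nM T3 for 23.5 h, cytotoxicity was assessed with CellTiter-Fluor in the same wells, read by fluorescence.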

Assay [11] in a line: qHTS assay to identify small molecule antagonists of the thyroid receptor (TR) signaling pathway (AID 743065). Further: nearly all actives have a fitted effect of over 55% in size. Further: potency means the concentration at half of the fitted maximal effect. Put shortly: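 GH3.TRE-Luc rat pituitary cells (two TREs driving luciferase) were dosed with compound, then stimulated with 1 nM T3 (final) for 23.5 h at 37 C. ONE-Glo luminescence was the read-out, with CellTiter-Fluor fluorescence as the cytotoxicity counter-screen.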

Assay [12] relates to thyroid hormone receptor (rat, GH3 cells). Briefly: qHTS assay to identify small molecule agonists of the thyroid receptor (TR) signaling pathway (AID 743066; calls by dose curve).
The target of assay [13] is Estrogen receptor (Homo sapiens) (UniProt P03372). Briefly: qHTS assay to identify small molecule antagonists of the estrogen receptor alpha (ER-alpha) signaling pathway (AID 743069; active means well fitted curve in the direction sought with a large enough effect in the signal ratio in the repeat runs, not every such curve was filed as active; the % refers to the signal ratio). Put shortly:
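Beta-lactamase FRET fluorescence is read after 2 hr at room temperature with LiveBLAzer B/G substrate. Before that, ER-alpha-bla HEK293 cells sit 4 hr after plating, then receive compound plus 17beta-estradiol and incubate 18 hr at 37C.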

Assay [14] in a line: qHTS assay to identify small molecule antagonists of the estrogen receptor alpha (ER-alpha) signaling pathway - cell viability counter screen (AID 743074; calls by dose curve;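 further: HEK293 cells carrying ER-alpha-UAS-bla reporter stimulated with 17beta-estradiol; nearly all actives have a fitted effect of over 45% in size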).
The target in assay [15] is Estrogen receptor (Homo sapiens) (UniProt P03372). Briefly: qHTS assay to identify small molecule agonists of the estrogen receptor alpha (ER-alpha) signaling pathway (AID 743075; calls by dose curve;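 further: HEK293 GripTite cells with ER-alpha and UAS-driven beta-lactamase reporter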). Particulars: HEK293 ER-alpha-UAS-bla, beta-lactamase FRET ratio, 18 h; activation: at 70.1 µM (top of the series).
Assay [16] shares this target. Briefly: qHTS assay to identify small molecule agonists of the estrogen receptor alpha (ER-alpha) signaling pathway using the BG1 cell line (AID 743079). Further: nearly all actives have a fitted effect of over 20% in size. Particulars: BG1Luc4E2 cells, ERE-luciferase agonist, 22 h; at 70.3 µM (top of the series).
The nature of assay [17]: qHTS assay to identify small molecule antagonists of the estrogen receptor alpha (ER-alpha) signaling pathway using the BG1 cell line - cell viability counter screen (AID 743081).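 Further: compound given together with 17beta-estradiol as the ER stimulus; nearly all actives have a fitted effect of over 45% in size.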
Another assay concerns the target Aromatase (Homo sapiens) (UniProt P11511). Description: qHTS assay to identify aromatase inhibitors (AID 743083). Further: nearly all actives have a fitted effect of over 55% in size. Further: potency means the concentration at half of the fitted maximal effect.
Assay [18] in a line: qHTS assay to identify small molecule antagonists of the estrogen receptor alpha (ER-alpha) signaling pathway using the BG1 cell line (AID 743080; calls by dose curve; further: nearly all actives have a fitted effect of over 25% in size; further: potency means the concentration at half of the fitted maximal effect). Put shortly:
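Antagonist mode: compounds in DMSO were pinned onto BG1-Luc-4E2 cells alongside 17beta-estradiol agonist, incubated 21.5 h, and ERE-driven luciferase measured with ONE-Glo. Cytotoxicity was multiplexed using CellTiter-Fluor fluorescence.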

Assay [19] addresses Androgen receptor (Homo sapiens) (UniProt P10275). Briefly: qHTS assay to identify small molecule agonists of the androgen receptor (AR) signaling pathway (AID 743036; active means well fitted activation curve with a large enough effect in the signal ratio in the repeat runs, with a control signal flat, not every such curve was filed as active; the % refers to the signal ratio). Put shortly:
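Cell-based FRET reporter assay: HEK293 line with a UAS-beta-lactamase construct, compounds added in DMSO, 16 h exposure at 37C, then 2 h substrate step at room temperature and fluorescence intensity read.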
On the % scale 0 is the no-effect control and ±100 the full control effect.

Sequence of Aromatase (Homo sapiens) (P11511 whole entry, looked up): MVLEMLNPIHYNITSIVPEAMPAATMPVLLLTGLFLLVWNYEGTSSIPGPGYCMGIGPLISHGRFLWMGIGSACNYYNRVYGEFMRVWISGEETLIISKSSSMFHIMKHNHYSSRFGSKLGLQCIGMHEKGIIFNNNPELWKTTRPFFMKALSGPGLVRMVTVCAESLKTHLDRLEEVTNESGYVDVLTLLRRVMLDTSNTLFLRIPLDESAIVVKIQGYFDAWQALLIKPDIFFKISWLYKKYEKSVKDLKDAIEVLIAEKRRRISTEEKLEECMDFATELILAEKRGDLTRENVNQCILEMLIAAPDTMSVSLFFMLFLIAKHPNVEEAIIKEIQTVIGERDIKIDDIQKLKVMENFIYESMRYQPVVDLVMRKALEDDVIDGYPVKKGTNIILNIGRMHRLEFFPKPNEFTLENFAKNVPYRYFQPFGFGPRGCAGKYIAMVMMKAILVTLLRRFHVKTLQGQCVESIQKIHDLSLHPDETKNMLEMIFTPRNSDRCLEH
Sequence of Androgen receptor (Homo sapiens) (P10275 whole entry, looked up): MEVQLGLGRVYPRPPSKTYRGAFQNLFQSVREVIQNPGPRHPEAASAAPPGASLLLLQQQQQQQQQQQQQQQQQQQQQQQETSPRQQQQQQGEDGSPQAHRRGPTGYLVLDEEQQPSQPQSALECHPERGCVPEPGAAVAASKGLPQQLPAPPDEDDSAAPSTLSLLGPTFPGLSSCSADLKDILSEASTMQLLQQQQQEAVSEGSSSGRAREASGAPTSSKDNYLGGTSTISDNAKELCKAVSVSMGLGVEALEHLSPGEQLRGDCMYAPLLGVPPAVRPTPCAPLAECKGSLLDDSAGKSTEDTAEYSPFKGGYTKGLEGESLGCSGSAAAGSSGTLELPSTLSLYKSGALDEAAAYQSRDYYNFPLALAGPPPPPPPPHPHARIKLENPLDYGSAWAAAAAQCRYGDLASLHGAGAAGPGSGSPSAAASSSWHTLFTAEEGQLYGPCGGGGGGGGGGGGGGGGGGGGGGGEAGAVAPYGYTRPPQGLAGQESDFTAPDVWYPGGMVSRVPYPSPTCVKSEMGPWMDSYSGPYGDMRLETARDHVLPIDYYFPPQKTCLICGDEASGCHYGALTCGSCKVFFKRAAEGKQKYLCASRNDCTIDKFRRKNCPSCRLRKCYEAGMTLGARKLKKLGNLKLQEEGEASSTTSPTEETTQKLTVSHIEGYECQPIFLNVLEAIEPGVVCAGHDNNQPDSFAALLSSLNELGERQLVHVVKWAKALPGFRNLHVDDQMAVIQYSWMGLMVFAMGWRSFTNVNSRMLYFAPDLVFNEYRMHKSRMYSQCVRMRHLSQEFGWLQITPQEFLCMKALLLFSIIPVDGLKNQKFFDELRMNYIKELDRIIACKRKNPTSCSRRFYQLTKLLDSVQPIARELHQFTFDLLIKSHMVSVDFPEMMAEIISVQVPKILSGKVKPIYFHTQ
Sequence of Estrogen receptor (Homo sapiens) (P03372 whole entry, looked up): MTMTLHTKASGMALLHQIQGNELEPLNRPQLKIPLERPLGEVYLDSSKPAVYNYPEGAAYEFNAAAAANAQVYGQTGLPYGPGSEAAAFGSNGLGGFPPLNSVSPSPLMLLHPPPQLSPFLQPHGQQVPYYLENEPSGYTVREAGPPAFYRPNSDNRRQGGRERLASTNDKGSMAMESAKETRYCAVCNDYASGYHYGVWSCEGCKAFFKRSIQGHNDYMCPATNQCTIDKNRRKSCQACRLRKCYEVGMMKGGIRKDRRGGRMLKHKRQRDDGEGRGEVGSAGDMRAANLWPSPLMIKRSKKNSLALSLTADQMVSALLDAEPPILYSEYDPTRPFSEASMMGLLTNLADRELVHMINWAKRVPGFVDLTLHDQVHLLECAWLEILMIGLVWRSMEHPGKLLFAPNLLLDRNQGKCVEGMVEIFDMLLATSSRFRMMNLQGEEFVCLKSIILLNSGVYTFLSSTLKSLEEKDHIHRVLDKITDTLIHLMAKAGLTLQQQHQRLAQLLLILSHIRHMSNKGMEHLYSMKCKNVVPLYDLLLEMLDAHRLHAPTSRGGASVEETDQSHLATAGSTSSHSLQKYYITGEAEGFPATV

For the compound `Clc1ccc2nsnc2c1NC1=NCCN1`, the Potency result in assay [1], in [2], in assay [3], in assay [4], in assay [5] and in assay [6] was “inactive” in each case. Besides, the Potency result in assay [8], in [9], in assay [10], in assay [11], in assay [12] and in [13] was “inactive” in each case. Further, the Potency result (in [14]; in assay [15]; in [17]; in the assay with Aromatase (Homo sapiens)) was “inactive” in each case. The Potency in assay [7] is 26.6 µM (active). In addition, the activation in [16] was 1.06% (inactive).

For `CCCCCCCCOc1ccccc1C(=O)Nc1ccc(C(=O)OCC[N+](C)(CC)CC)cc1`, the Potency in [1] was 23.9 µM (active); in [2] it was 11.9 µM (active); in [3] it was 23.7 µM (active); in assay [4] it was 26.6 µM (active); in assay [10] it was 26.6 µM (active); in [11], 26.6 µM (active). Besides, the Potency result (in [5]; in assay [8]; in assay [14]; in assay [15]; in [17]; with Aromatase (Homo sapiens)) was “inactive” throughout. The activation in assay [16] was -29.5% (inactive).

Consider `Cc1c(C)c2c(c(C)c1O)CCC(C)(COc1ccc(CC3SC(=O)NC3=O)cc1)O2` (stereo unspecified), for which the Potency result in assay [1], in assay [7], in assay [8], in [12], in assay [14] and in [15] was “inactive” each time. In addition, the Potency result in [17] was “inactive”. For the same compound, the Potency in assay [2] was 10.6 µM (active) and 17.2 µM (active); in assay [3], 26.6 µM (active) and 15.4 µM (active); in assay [4], 10.6 µM (active) and 24.3 µM (active); in [5], “inactive and 24.5 µM (active)”; in assay [11], 13.3 µM (active) and 24.3 µM (active); in assay [18], 23.7 µM (active). Further, the Potency with Aromatase (Homo sapiens) was 29.8 µM (active) and 61.1 µM (active).

Take `Cc1ccc(O)c2ncccc12`: the Potency entry in assay [1], in assay [19], in assay [7], in assay [14], in [15] and in [18] was “inactive” in each case. Besides, the Potency was 2.11 µM (active) in [2]; 2.98 µM (active) in [3]; 4.73 µM (active) in assay [4]; 16.9 µM (active) in assay [5]; 26.8 µM (active) in [6]; 18.8 µM (active) in assay [8]. The Potency in assay [9] was 13.3 µM (active); in assay [10], 6.68 µM (active); in assay [11] it was 6.68 µM (active); with Aromatase (Homo sapiens), 13.3 µM (active).

Take `On1ccccc1=S`: the Potency result in assay [1] and in assay [17] was “inactive” in each case. The Potency in assay [2] is 0.215 µM (active); in assay [3], 0.215 µM (active); in [4] it was 0.215 µM (active); in assay [5], 0.385 µM (active); in assay [8], 0.959 µM (active); in assay [10], 1.52 µM (active). Further, the values for the Potency (in assay [11]; with Aromatase (Homo sapiens)) were 0.855 µM (active) and 0.382 µM (active), respectively.
